# Only some compounds are listed: those with a hit (about 4.1% of all), similar ones and a draw of the others.
# DAX1 inh-1 – blocks DAX1 repression of SF-1 activated StAR promoter. HEK293T StAR-luciferase reporter, SF-1/DAX-1 repression relief. inhibition, % at 6.8 µM. 370,000 compounds, 1.1% hits. AID 652010;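 active = inhibition above the mean over all tested compounds plus 3 SD, cut at about 3.6% in these data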;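 note: 0% = DAX-1 cells with DMSO and 100% = cells lacking DAX-1 with DMSO; higher inhibition means more luminescence from relief of DAX-1 repression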
# hcDAF12 agonist – H. contortus DAF-12 activation, primary screen | HEK293 hcDAF-12 lit1-tk-luc reporter, luminescence; 0% DMSO, 100% Δ7-dafachronic acid | activation, % at 6.8 µM | 370,000 compounds, 1.4% hits;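 active = activation above the mean of all tested compounds plus 3 SD, cut at about 5.5% in these data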;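 note: 100% = response to 3 µM Δ7-dafachronic acid high control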
# DAX1 inh-2 – inhibitors of human orphan nuclear receptor DAX1 (NR0B1); P51843; HEK293 Gal4-DAX1 luciferase reporter, luminescence; inhibition, % at 6.75 µM; 340,000 compounds, 0.99% hits;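 active = inhibition above the mean over all tested compounds plus 3 SD, cut at about 4.2% in these data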;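 note: 0% = DAX1-transfected cells with DMSO and 100% = empty-vector control cells with DMSO; inhibition shows as a rise in luminescence from relieved DAX1 repression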
# Target sequence (P51843 207-470 limits assumed): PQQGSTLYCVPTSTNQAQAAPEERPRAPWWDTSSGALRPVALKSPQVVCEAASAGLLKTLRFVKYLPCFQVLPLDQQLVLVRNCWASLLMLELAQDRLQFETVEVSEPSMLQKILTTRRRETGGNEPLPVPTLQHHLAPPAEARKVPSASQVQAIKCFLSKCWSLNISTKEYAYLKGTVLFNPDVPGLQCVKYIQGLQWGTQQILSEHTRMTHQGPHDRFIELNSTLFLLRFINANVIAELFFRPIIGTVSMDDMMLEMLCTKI
# hgDAF12 agonist – activates the H. glycines DAF-12 receptor ligand-binding domain; 370,000 compounds, 1.8% hits; AID 687014; activation, % at 6.8 µM; HEK293 GAL4-hgDAF12 UAS-luciferase reporter, agonist luminescence; normalized to butyrate control;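 active = activation above a cutoff set at the mean of all screened compounds plus 3 SD, cut at about 10% in these data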;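 note: 0% = DMSO wells and 100% = sodium butyrate wells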
# ssDAF-12 act – activators of S. stercoralis DAF-12 nuclear receptor. activation, % at 6.8 µM. 370,000 compounds, 1% hits. HEK293 ssDAF-12/GRIP1 lit1-tk-luc reporter, luminescence; % of 3 µM dafachronic acid response;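 active = activation above the mean over all tested compounds plus 3 SD, cut at about 0.9% in these data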;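 note: 0% = DMSO-only wells and 100% = 3 µM delta7-dafachronic acid wells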
# * marks the source's active call; other numbers are inactive results; x = no result given.
SMILES,DAX1 inh-1,hcDAF12 agonist,DAX1 inh-2,hgDAF12 agonist,ssDAF-12 act
Cc1cc(C)nc(SC2CCCCC2O)n1 (stereo not drawn),1.4,5.8*,1.1,3.6,-0.6
O=C1N(c2ccccc2)CCN1c1ccccc1,1.9,5.1,3.8,10.7*,0.1
O=C(N/N=C/c1ccc(F)cc1)c1cccc(NC(=O)c2ccccc2Cl)c1,-0.2,-1.8,2.5,2.2,-0.7
CC(O)CNc1ncnc2nc[nH]c12 (stereo not drawn),-0.6,-0.6,1.6,2.6,-1.2
N#Cc1ccc(CSc2nnc3[nH]c(=O)cc(N)n23)cc1,-0.5,-1.5,0.4,-1.4,-0.8
NC(=O)C1CCN(c2cc(Cl)nc(N)n2)CC1,-0.7,-0.3,-0.6,3.0,-1.2
S=C(NN=Cc1ccccn1)N(Cc1ccccn1)Cc1ccccn1,0.8,2.7,-4.0,4.6,1.0*
CN(C)CC(O)COC(c1ccc(Cl)cc1)c1ccc(Cl)cc1 (stereo not drawn),-0.3,0.6,4.3*,1.1,-1.0
COC(=O)C(Cc1c[nH]c2ccccc12)NC(C)=O (stereo not drawn),0.1,0.3,1.1,3.8,-0.3
N/C(=N\OC(=O)COc1ccc(Br)cc1Cl)c1cccnc1,-0.2,2.2,0.9,11.6*,-0.9
Cc1cc(O)cc(O[C@H]2OC(CO)[C@H](O)[C@@H](O)[C@H]2O)c1 (stereo partly drawn),-0.4,2.4,-0.5,1.8,-0.9
O=C(OCC(=O)c1c[nH]c2ccccc12)c1cccc([N+](=O)[O-])c1,0.4,2.8,0.2,6.2,1.8*
COC(=O)c1ccc2nc(-c3cccc(Br)c3)c(Cc3ccsc3)n2c1,3.8*,-0.2,x,0.5,-0.9
CCC[C@H]1[C@@H](NC(=O)/C=C/c2ccccc2)CC[C@@]23CCCN2C(=O)CCC[C@@H]13,x,-2.9,x,-0.2,-1.7
Cc1ccc2c(Cl)c(C(=O)Nc3cc(C)on3)sc2c1,1.1,1.1,5.2*,5.3,-0.3
C#CCSc1nc(=O)c2cccnc2n1-c1ccc(C)cc1,-0.5,-1.0,4.5*,-2.9,-2.0
O=C(O)c1cc(=O)[nH]c2c(Cl)cccc12,0.3,5.8*,-0.2,2.2,0.6
COc1ccccc1C(=O)CSc1nnc(-c2ccncc2)n1-c1ccc(Cl)cc1,-0.6,0.2,x,0.4,-1.4
Cc1ccccc1OCc1nnc2n1CC(C)S2 (stereo not drawn),-0.7,0.5,4.6*,2.6,0.1
CC1CCc2c(sc(NC(=O)c3nc4ncccn4n3)c2C#N)C1 (stereo not drawn),-0.1,-2.4,4.4*,3.7,-1.3
N#C/C(=C\c1ccccc1C(=O)O)c1nc2ccccc2[nH]1,0.0,3.3,4.4*,3.7,-0.3
CCOC(=O)N/N=C/c1cn(CCCOc2ccccc2)c2ccccc12,0.1,-0.6,-2.1,5.8,-1.1
CC(C)[C@H](NC(=O)N1c2ccccc2NC(=O)[C@@H]1C(C)C)C(=O)N[C@@H](C(=O)O)c1ccccc1,0.2,-0.1,4.5*,3.5,-1.6
Cc1ccc(NC(=S)Nc2cccc3ccccc23)cc1,-2.1,2.6,2.1,0.5,1.0*
COc1ccc(/C=C2\CCC(C3CCCC3)C2=O)c(OC)c1OC (stereo not drawn),0.3,-0.7,1.9,2.0,-0.5
SMILES,DAX1 inh-1,hcDAF12 agonist,DAX1 inh-2,hgDAF12 agonist,ssDAF-12 act
O=C(NCc1ccc(C(=O)N2CCCN(Cc3ccccc3)CC2)cc1)c1cccc(Br)c1,-2.2,-3.9,x,-1.4,-1.9
C[C@H]1COc2cc(Br)ccc2S(=O)(=O)N1Cc1cn(CCC2OCCCO2)nn1,-0.3,0.0,x,1.8,-1.2
CCC(c1nc2ccccc2[nH]1)N(C(=O)Cc1cc(OC)cc(OC)c1)c1ccc(N2CCOCC2)cc1 (stereo not drawn),-1.9,-0.7,x,3.3,-1.3
Cc1ccc(NC(=O)C2CCCN2S(=O)(=O)c2cccnc2)c(C)c1 (stereo not drawn),-0.1,-2.2,x,1.3,0.5
O=C(c1ccccc1Cl)c1c(O)c2ccccc2oc1=O,0.5,-0.7,5.6*,1.2,-0.7
Cc1cc(C)c2c(N)c(C(=O)c3ccccc3)sc2n1,-0.6,-2.1,x,1.7,-1.7
O=C(Nc1ccc(Cl)cc1)C1CCCN1S(=O)(=O)c1cccc2cccnc12 (stereo not drawn),-1.9,-2.7,x,-0.8,-1.8
Cn1c(CNC2CCCCC2)nc2ccccc21,-0.3,0.7,0.2,0.3,-0.5
COC(=O)C1CN(CCc2ccccc2)CCS(=O)(=O)N1Cc1ccc(C(F)(F)F)cc1 (stereo not drawn),-1.6,0.7,x,0.4,-1.9

# Compound activity as filed in PubChem BioAssay.
